Calls of active or inactive are those of the source. Unless noted, no rule for the calls is given here.
Key:
[1] = tested on: Wnt5a (protein binding on small-molecule microarray); test: Wnt5a binders on small-molecule microarray, primary screen, biophysical, 635/667 nm fluorescence (AID 1142); conditions: 635 nm fluorescence, higher = more signal;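 also: fluorescence read at 667 nm with signal to noise per printed feature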
[2] = cell viability in Huh7 cells, primary screen, cytotoxicity control for HCV replication inhibitor project, CellTiter-Glo luminescence, basal, 48 h (AID 1143); conditions: Huh7 HCV replicon, higher = more signal, called active from +8 up or from −8 down;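 also: Huh7 hepatoma cells carrying a hepatitis C replication reporter with no stimulus; test concentration not given here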
[3] = P. aeruginosa biofilm formation inhibitors, primary screen, PAO1 strain, BacTiter-Glo luminescence, LB-PBS (AID 1144); conditions: 12 h, higher = more signal
[4] = CREB reporter modulators without forskolin, primary screen, cell-based, PC12, CRE-LacZ reporter, unstimulated (AID 1145); conditions: no forskolin, luminescence, 4.5 h, higher = more signal, called active from +8 up or from −8 down
[5] = CREB reporter modulators under forskolin, primary screen, cell-based, PC12, CRE-LacZ reporter, forskolin-stimulated (AID 1146); conditions: luminescence, 4.5 h, higher = more signal, called active from +8 up or from −8 down;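 also: PC12 cells with 6xCRE LacZ reporter stimulated by forskolin 10 µM; beta-galactosidase reporter signal reflecting CREB driven transcription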
[6] = target: Streptavidin (Streptomyces avidinii) (UniProt P22629); test: streptavidin binders on small-molecule microarray, primary screen, artefact control for SMM compound annotation, biophysical, 635/667 nm fluorescence (AID 1147); conditions: streptavidin binding, higher = more signal;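 also: signal reflects streptavidin binding to arrayed compounds as a control protein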
Chain of Streptavidin (Streptomyces avidinii) (P22629 whole entry, looked up): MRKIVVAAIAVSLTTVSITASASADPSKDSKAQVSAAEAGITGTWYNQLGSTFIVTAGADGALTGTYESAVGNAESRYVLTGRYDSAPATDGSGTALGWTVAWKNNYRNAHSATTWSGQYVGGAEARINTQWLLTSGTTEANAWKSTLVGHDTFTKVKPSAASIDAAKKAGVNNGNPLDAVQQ

[7] = small-molecule binders of probe aInhba, primary screen, biochemical, small-molecule microarray, 635/667 nm fluorescence (AID 1148); conditions: higher = more signal;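 also: score merges 667nm spot fluorescence with signal-to-noise for antibody binding to printed compounds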
Torsin-1A (Homo sapiens) [8] = target: Torsin-1A (Homo sapiens) (UniProt O14656); test: torsin A binders from cell lysate, primary screen, small-molecule microarray, wild-type, 635/667 nm (AID 1149); conditions: COS7 hTOR1A-WT lysate, 635 nm fluorescence, higher = more signal
Chain of Torsin-1A (Homo sapiens) (O14656 whole entry, looked up): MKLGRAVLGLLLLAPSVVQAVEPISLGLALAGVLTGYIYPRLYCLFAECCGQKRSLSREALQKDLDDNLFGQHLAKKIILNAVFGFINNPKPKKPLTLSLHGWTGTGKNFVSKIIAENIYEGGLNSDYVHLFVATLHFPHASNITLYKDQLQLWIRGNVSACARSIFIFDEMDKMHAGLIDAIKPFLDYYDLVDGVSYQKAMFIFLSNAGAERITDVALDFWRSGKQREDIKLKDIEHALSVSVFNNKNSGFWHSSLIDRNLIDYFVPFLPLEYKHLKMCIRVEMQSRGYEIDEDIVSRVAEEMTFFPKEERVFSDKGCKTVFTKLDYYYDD

Torsin-1A (Homo sapiens) [9] = target: Torsin-1A (Homo sapiens) (UniProt O14656); test: small-molecule binders of mutant TOR1A in lysate, primary screen, cell lysate, small-molecule microarray, COS7 lysate, 635/667 nm fluorescence (AID 1150); conditions: COS7 hTOR1A mutant lysate, 635 nm fluorescence, higher = more signal;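 also: score pools 667 nm emission and signal to noise measuring lysate protein binding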
[10] = tested on: Sonic hedgehog protein (Shh); test: small-molecule binders of Shh protein, primary screen, biochemical, small-molecule microarray, 635/667 nm fluorescence (AID 1151); conditions: small-molecule microarray binding, 635 nm fluorescence; higher = more signal;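 also: Shh protein binding to compounds spotted on small-molecule microarray slides; score combines spot fluorescence intensity with signal-to-noise across triplicate slides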
[11] = E. coli DRC41 culture turbidity changes, primary screen, E. coli filamentation inducer project, strain DRC41, OD650, 48 h (AID 1152);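 also: E. coli MC1000 strain DRC41 lacking acrAB efflux pump and sulA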; conditions: E. coli DRC41 (acrAB sulA), higher = more signal, called active from +8 up or from −8 down
[12] = small-molecule binders of probe aLefty1, primary screen, biochemical, small-molecule microarray, 635/667 nm fluorescence (AID 1153); conditions: higher = more signal;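 also: score merges spot fluorescence with signal-to-noise ratio from the scanned slide images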
[13] = PSAC antagonists in infected red cells, primary screen, cell-based, P. falciparum Indochina, OD700, 1 h (AID 1154); conditions: P. falciparum Indochina infected RBC osmotic lysis, higher = more signal, called active from +8 up or from −8 down
[14] = PSAC antagonists in infected red cells, primary screen, cell-based, P. falciparum Indochina, OD700, 2 h (AID 1155);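 also: lysis reports solute entry through the parasite surface anion channel PSAC; channel blockers reduce lysis of infected cells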; conditions: P. falciparum Indochina infected erythrocytes, osmotic lysis OD700; higher = more signal, called active from +8 up or from −8 down
[15] = osmotic lysis modulators in infected erythrocytes, primary screen, PSAC antagonist project, cell-based, P. falciparum Indochina, OD700, 3 h (AID 1156); conditions: higher = more signal, called active from +8 up or from −8 down
[16] = PSAC antagonists in infected red cells, primary screen, cell-based, P. falciparum Indochina, OD700, 18 h (AID 1157); conditions: P. falciparum Indochina infected erythrocytes, osmotic lysis OD700, 18 h; higher = more signal, called active from +8 up or from −8 down
[17] = modulators of S6 phosphorylation in cells, primary screen, cell-based, A549, cytoblot, luminescence, serum-stimulated (AID 1158); conditions: A549 phospho-S6 cytoblot, 5 h, higher = more signal;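 also: serum-stimulated A549 lung adenocarcinoma cells; signal is phosphorylated S6 detected by cytoblot immunostaining with HRP secondary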
[18] = target: NADPH oxidase 2 (Homo sapiens) (UniProt P04839); test: NOX2-dependent H2O2 signal modulators, primary screen, NOX inhibitor project, cell-based, HEK293-NOX2, PMA-stimulated, Amplex Red fluorescence (AID 1159); conditions: 45 min, higher = more signal, called active from +8 up or from −8 down; also: test concentration not given here
Chain of NADPH oxidase 2 (Homo sapiens) (P04839 whole entry, looked up): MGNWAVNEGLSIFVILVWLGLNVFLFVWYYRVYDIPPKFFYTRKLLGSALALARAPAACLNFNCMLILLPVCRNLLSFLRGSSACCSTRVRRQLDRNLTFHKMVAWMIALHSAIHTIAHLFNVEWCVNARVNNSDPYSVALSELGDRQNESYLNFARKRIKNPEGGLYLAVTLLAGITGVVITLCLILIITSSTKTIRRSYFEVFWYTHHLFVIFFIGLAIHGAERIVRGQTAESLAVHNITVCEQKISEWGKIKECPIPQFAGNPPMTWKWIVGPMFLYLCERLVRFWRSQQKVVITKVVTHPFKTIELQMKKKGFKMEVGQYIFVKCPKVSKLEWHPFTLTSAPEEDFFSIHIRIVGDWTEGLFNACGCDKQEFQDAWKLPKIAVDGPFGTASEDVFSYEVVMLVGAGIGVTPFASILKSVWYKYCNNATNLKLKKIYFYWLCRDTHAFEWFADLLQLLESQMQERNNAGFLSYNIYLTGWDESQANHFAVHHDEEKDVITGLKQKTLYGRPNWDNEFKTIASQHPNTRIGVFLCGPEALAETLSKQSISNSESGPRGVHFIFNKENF

[19] = target: NADPH oxidase 4 (Homo sapiens) (UniProt Q9NPH5); test: NOX4-dependent H2O2 signal modulators, primary screen, NOX inhibitor project, cell-based, HEK293-NOX4, tetracycline-induced, Amplex Red fluorescence (AID 1160); conditions: 45 min, higher = more signal, called active from +8 up or from −8 down
Chain of NADPH oxidase 4 (Homo sapiens) (Q9NPH5 whole entry, looked up): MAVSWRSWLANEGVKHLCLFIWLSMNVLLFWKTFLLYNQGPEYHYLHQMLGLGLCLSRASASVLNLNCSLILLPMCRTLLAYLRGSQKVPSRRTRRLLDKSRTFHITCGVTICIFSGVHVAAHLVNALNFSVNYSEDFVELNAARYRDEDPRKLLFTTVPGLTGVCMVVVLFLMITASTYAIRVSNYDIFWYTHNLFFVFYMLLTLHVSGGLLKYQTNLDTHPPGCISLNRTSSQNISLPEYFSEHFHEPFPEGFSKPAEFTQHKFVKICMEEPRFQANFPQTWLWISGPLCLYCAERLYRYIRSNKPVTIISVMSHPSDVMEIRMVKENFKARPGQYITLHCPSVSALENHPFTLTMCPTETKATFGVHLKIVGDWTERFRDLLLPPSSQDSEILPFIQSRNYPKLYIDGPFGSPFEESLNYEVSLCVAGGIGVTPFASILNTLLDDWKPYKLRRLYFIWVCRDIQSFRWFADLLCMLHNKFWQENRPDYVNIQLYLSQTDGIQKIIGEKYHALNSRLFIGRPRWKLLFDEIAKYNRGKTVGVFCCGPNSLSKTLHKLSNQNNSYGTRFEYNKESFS

[20] = target: NADPH oxidase 5 (Homo sapiens) (UniProt Q96PH1); test: NOX5-dependent H2O2 signal modulators, primary screen, NOX inhibitor project, cell-based, HEK293-NOX5, Amplex Red fluorescence (AID 1161); conditions: HEK293-NOX5, ionomycin, 45 min, higher = more signal
Chain of NADPH oxidase 5 (Homo sapiens) (Q96PH1 whole entry, looked up): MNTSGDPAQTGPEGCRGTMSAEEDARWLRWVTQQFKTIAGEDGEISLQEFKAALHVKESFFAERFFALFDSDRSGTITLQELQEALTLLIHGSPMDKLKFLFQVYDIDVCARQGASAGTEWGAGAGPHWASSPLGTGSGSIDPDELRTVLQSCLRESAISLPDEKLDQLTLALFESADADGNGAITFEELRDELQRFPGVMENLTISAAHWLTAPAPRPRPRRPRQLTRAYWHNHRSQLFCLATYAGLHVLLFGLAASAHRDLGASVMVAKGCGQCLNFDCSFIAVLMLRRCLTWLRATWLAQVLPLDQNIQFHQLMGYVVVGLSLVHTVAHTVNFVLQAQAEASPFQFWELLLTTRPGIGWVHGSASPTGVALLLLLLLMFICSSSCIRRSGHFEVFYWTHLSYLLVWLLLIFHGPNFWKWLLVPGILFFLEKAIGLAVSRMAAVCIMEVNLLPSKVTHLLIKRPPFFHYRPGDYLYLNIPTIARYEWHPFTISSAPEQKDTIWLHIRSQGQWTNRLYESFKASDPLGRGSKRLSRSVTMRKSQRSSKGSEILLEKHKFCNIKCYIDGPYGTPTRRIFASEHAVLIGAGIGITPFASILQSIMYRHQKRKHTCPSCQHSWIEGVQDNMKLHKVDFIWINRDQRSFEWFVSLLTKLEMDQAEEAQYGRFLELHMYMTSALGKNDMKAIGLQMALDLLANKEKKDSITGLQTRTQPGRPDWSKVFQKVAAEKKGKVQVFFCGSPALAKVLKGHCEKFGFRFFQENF

SMILES	composite z-score [1]	z-score [2]	z-score [3]	z-score [4]	z-score [5]	composite z-score [6]	composite z-score [7]	composite z-score (Torsin-1A (Homo sapiens) [8])	composite z-score (Torsin-1A (Homo sapiens) [9])	composite z-score [10]	z-score [11]	composite z-score [12]	z-score [13]	z-score [14]	z-score [15]	z-score [16]	z-score [17]	z-score [18]	z-score [19]	z-score [20]
COCCOC(=O)N1C(=O)[C@@]2(c3cc(C#CCNC(N)=O)ccc31)[C@H](C(=O)N1CCCCCCC1)[C@H]1C(=O)O[C@H](c3ccccc3)[C@H](c3ccccc3)N1[C@@H]2c1ccccc1OCCO	0.472	-0.798 (inactive)	-0.416 (inactive)	-0.602 (inactive)	-1.01 (inactive)	0.875	0.218	0.207	0.645	1.09	-0.332 (inactive)	1.28	1.17 (inactive)	1.53 (inactive)	0.926 (inactive)	0.927 (inactive)	0.344	1.66 (inactive)	0.683 (inactive)	0.357
[N-]=[N+]=NCc1ccccc1C[C@]1(C(=O)N2CCCCC2)N=C(c2ccc(OCCCO)cc2)O[C@H]1c1ccccc1CN=[N+]=[N-]	0.129	-4.48 (inactive)	0.447 (inactive)	1.88 (inactive)	0.102 (inactive)	0.995	0.233	0.064	0.741	-0.0292	-0.481 (inactive)	0.42	16.1 (active)	3.02 (inactive)	2.16 (inactive)	1.16 (inactive)	-0.574	0.545 (inactive)	-0.692 (inactive)	-0.824
C=C(CCCC)/C(=C/C[C@H](OC(=O)c1ccncc1)c1cccc(OCCO)c1)c1cc(C(=O)OC)ccc1OC	0.84	-5.25 (inactive)	-0.536 (inactive)	6.81 (inactive)	-0.802 (inactive)	0.396	-0.0695	0.349	0.458	1.61	1.93 (inactive)	0.0406	21.6 (active)	3.75 (inactive)	1.61 (inactive)	-0.403 (inactive)	1.21	-3.36 (inactive)	-1.72 (inactive)	-2.92
C=CCC(OC(C)=O)[C@@H]1[C@@H](N(Cc2ccc(-c3cccc(C(F)(F)F)c3)o2)C(=O)Cc2ccc(F)cc2)c2cc(OCCCO)ccc2N1C(=O)c1ccc(-c2ccccc2)cc1 (stereo not given in full)	-0.206	-0.072 (inactive)	-0.581 (inactive)	0.6 (inactive)	0.875 (inactive)	0.0628	-0.157	-0.53	-0.253	0.475	-1.01 (inactive)	-0.0489	1.23 (inactive)	-0.401 (inactive)	-0.642 (inactive)	-0.255 (inactive)	-0.0924	-0.0336 (inactive)	1.1 (inactive)	1.29
O=C(CS)NCCCCCCNC(=O)[C@@H]1C[C@@H]2C(=O)N[C@@H](Cc3ccccc3)C(=O)N2[C@@H]1c1ccc(O)cc1	0.588	-0.345 (inactive)	-0.75 (inactive)	-0.537 (inactive)	-0.835 (inactive)	0.226	0.0503	1.12	1.14	1.86	0.706 (inactive)	0.0273	6.26 (inactive)	1.52 (inactive)	4.5 (inactive)	0.595 (inactive)	-0.113	1.48 (inactive)	0.457 (inactive)	0.729
Cc1ccc(S[C@]2(C(=O)O)CC(=O)N(Cc3cc(C(F)(F)F)cc(C(F)(F)F)c3)[C@@H]2c2ccc(CO)cc2I)cc1	0.176	-2.71 (inactive)	0.519 (inactive)	0.261 (inactive)	0.859 (inactive)	-0.718	-0.106	-1.1	-0.3	0.42	0.367 (inactive)	0.26	5.86 (inactive)	0.877 (inactive)	1.03 (inactive)	0.522 (inactive)	0.243	1.75 (inactive)	-2.5 (inactive)	0.547
CC(=O)NCCCC[C@@H]1NC(=O)[C@H]2C[C@@H](C(=O)NCCCCCCN(C)C)[C@@H](c3cccc(OCCO)c3)N2C1=O	0.906	-0.102 (inactive)	-0.542 (inactive)	0.0084 (inactive)	0.172 (inactive)	0.369	0.222	1.37	1.88	2.22	-0.179 (inactive)	0.257	2.81 (inactive)	0.461 (inactive)	1.25 (inactive)	0.376 (inactive)	0.317	0.779 (inactive)	0.301 (inactive)	1.44
C=CC[C@]1(C(=O)O)N=C(c2ccc(OCCCO)cc2)O[C@H]1c1ccccc1N=[N+]=[N-]	0.477	-0.426 (inactive)	1.09 (inactive)	0.629 (inactive)	-1.32 (inactive)	1.27	-0.026	0.0545	0.125	-0.373	1.76 (inactive)	0.0299	32.9 (active)	29.4 (active)	3.38 (inactive)	9.45 (active)	0.883	-1.53 (inactive)	0.823 (inactive)	-0.199
O=C1C2C=CC(C(O)C#Cc3ccccc3)N(Nc3ccccc3)C2C(=O)N1c1ccccc1 (stereo not given)	0.0509	0.842 (inactive)	-0.2 (inactive)	0.24 (inactive)	0.0728 (inactive)	0.464	0.0659	0.795	-0.0627	-0.0028	-0.559 (inactive)	-0.025	4.69 (inactive)	1.8 (inactive)	0.537 (inactive)	1.49 (inactive)	-0.964	-0.432 (inactive)	-4.44 (inactive)	-1.09
CCC#CCN(Cc1ccccc1Br)[C@H](/C=C/c1ccccc1)[C@@H](O)Cc1ccccc1	-0.659	-1.45 (inactive)	0.282 (inactive)	2.94 (inactive)	0.272 (inactive)	-0.312	-0.179	-0.586	-0.542	-1.18	0.625 (inactive)	-0.0035	1.79 (inactive)	1.15 (inactive)	-0.696 (inactive)	0.475 (inactive)	-0.218	-0.267 (inactive)	0.0785 (inactive)	-0.41
Cc1ccc(S[C@]2(C(=O)NCCCN(C)C)CC(=O)N(Cc3ccccc3)[C@@H]2c2ccc(CO)cc2I)cc1	-0.278	-2.97 (inactive)	0.831 (inactive)	0.531 (inactive)	2.84 (inactive)	-0.0112	-0.0645	-1.84	-1.08	-0.824	-0.901 (inactive)	0.374	8.39 (active)	0.909 (inactive)	1.94 (inactive)	0.256 (inactive)	-0.0322	-0.234 (inactive)	-1.63 (inactive)	1.72
CO[C@H]1O[C@H](CO)[C@@H](OC(=O)Nc2ccc3c(c2)OCO3)[C@H](OC(=O)Nc2ccccc2)[C@@H]1OC(=O)Nc1ccccc1	0.743	-3.5 (inactive)	-0.22 (inactive)	0.605 (inactive)	-1.49 (inactive)	0.327	0.0398	0.491	1.09	1.12	-1.51 (inactive)	0.121	7.77 (inactive)	0.903 (inactive)	-0.33 (inactive)	0.717 (inactive)	0.342	1.07 (inactive)	-0.393 (inactive)	-0.675
C#CCNC(/C=C/c1ccccc1)CO (stereo not given)	-0.0285	0.171 (inactive)	-0.558 (inactive)	-0.237 (inactive)	1.39 (inactive)	-0.114	-0.0846	0.304	0.443	0.448	-0.759 (inactive)	-0.252	-0.181 (inactive)	0.36 (inactive)	0.286 (inactive)	0.0834 (inactive)	0.168	-0.867 (inactive)	0.813 (inactive)	-0.548
CC(C)=C1C(=O)C(c2ccccc2)=C2CN3C(=O)N(CCc4ccccc4)C(=O)[C@]3(Cc3ccccc3)[C@H]21	-0.355	-0.462 (inactive)	0.105 (inactive)	0.783 (inactive)	0.379 (inactive)	0.0686	0.128	-2.07	-1.13	-1.32	-1.7 (inactive)	0.341	20.9 (active)	3.79 (inactive)	1.3 (inactive)	0.913 (inactive)	-0.621	-0.379 (inactive)	0.1 (inactive)	0.365
CCOC(=O)C[C@H]1[C@H](OC(=O)c2ccccc2-c2ccccc2)[C@@H](NC(=O)c2ccc(-c3ccccc3)cc2)c2cc(OCCCO)ccc2N1C(=O)Cc1ccc(OC)cc1	0.17	0.132 (inactive)	0.846 (inactive)	2.3 (inactive)	0.41 (inactive)	0.0511	0.038	-0.153	1.02	0.56	-0.866 (inactive)	-0.147	17.3 (active)	2.83 (inactive)	-0.405 (inactive)	0.575 (inactive)	0.111	0.155 (inactive)	1.22 (inactive)	1.21
CC(C)C[C@@H]1NC(=O)[C@H](CC(C)C)NC(=O)[C@@]23C(=O)N[C@@H](Cc4ccccc4)C2[C@H](C)[C@@]2(C)O[C@H]2C3/C=C/CC/C=C/CNC1=O (stereo not given in full)	-0.048	-3.54 (inactive)	-1.16 (inactive)	0.126 (inactive)	-0.792 (inactive)	1.3	-0.128	0.382	0.29	1.14	-0.239 (inactive)	0.0275	1.7 (inactive)	0.627 (inactive)	1.33 (inactive)	0.575 (inactive)	-0.0044	0.123 (inactive)	0.349 (inactive)	-1.62
CC(c1ccccc1)C(O)C1C=CC2C(=O)N(C)C(=O)C2N1N(c1ccccc1)c1ccccc1 (stereo not given)	0.156	0.066 (inactive)	-0.131 (inactive)	0.443 (inactive)	0.696 (inactive)	0.377	0.153	0.18	0.426	-0.586	-1.04 (inactive)	0.391	1.02 (inactive)	0.386 (inactive)	0.625 (inactive)	0.777 (inactive)	-0.987	-0.735 (inactive)	-0.411 (inactive)	-0.649
